RGS16-Gao HTS: regulators of human RGS16-Galphao interaction; O15492+P09471; bead-based flow cytometry RGS16-Galphao binding, fluorescence; actives lie on both sides; binding response (% of control), % at 10 µM; actives 0.38% (n = 220,000); AID 1441;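 also: Galphao activated by GDP with aluminum fluoride before binding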
Target sequence (O15492 whole entry, looked up): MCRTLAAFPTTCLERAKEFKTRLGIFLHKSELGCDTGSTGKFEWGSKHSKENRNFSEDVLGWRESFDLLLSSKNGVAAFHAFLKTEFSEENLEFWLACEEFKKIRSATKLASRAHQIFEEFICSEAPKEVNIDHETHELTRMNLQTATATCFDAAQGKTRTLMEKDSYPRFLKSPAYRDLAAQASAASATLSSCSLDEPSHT
Target sequence (P09471 whole entry, looked up): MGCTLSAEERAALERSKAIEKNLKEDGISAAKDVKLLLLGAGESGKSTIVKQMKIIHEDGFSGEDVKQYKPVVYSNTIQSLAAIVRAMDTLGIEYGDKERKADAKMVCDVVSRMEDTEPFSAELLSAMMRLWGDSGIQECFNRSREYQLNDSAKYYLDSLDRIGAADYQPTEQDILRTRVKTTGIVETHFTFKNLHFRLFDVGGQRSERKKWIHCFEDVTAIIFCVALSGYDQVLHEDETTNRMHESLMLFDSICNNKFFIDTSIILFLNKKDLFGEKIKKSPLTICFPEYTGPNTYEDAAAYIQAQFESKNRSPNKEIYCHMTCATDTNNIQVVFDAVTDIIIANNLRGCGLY
Avidin fluor: compound fluoresces at 488/530 nm on avidin beads; compound fluorescence 488/530 nm, flow cytometry; hits give high values; fluorescence (KMESF) at 10 µM; actives 0.38% (n = 220,000); in the data active = fluorescence above about 47
RGS8-Gao reg: regulators of human RGS8-Galphao interaction. P09471. multiplexed bead flow cytometry, RGS8-Galphao binding; actives lie on both sides. response (percent of control binding), % at 10 µM. actives 0.34% (n = 220,000). AID 1423; in the data active = response below about 60% or above about 140%; inactive = in between;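 also: Galphao activated as the GDP aluminium fluoride complex binding bead-coupled RGS8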
Target sequence (P09471 whole entry, looked up): as above
RGS4-Gao reg: modulates binding of RGS4 to human Galphao; Multiplexed bead flow cytometry; actives lie on both sides; P09471; binding response (% of control), % at 10 µM; AID 1415; actives 0.33% (n = 220,000); in the data active = binding response below about 49% or above about 150%; inactive = in between;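 also: fluorescent Galphao activated with aluminum fluoride binding bead-coupled RGS4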
GSH bead fluor: compound fluoresces at 488/530 nm on GSH beads; GSH beads flow cytometry, compound fluorescence 488/530 nm; hits give high values; fluorescence (KMESF) at 10 µM; actives 0.25% (n = 190,000); AID 1776; in the data active = fluorescence above about 89;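 also: glutathione beads carrying GST-tagged Bcl family fusion proteins plus one bare bead set; values are compound well signal with DMSO vehicle wells as background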
RGS7-Gao: modulates binding of RGS7 to human Galphao | P09471 | Multiplexed bead flow cytometry; actives lie on both sides | binding response (% of control), % at 10 µM | actives 0.35% (n = 220,000) | AID 1439; in the data active = binding response below about 49% or above about 150%; inconclusive = no clear call, values can overlap the other calls; inactive = in between;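 also: fluorescent Galphao held in activated GDP-AlF4 state binding bead-coupled RGS7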
RGS4-Gao HTS: modulates binding between human RGS4 and Galphao; shares compounds with RGS16-Gao HTS; multiplexed bead flow cytometry, RGS–Galpha-o binding; RGS4–Galpha-o binding response, % at 10 µM; actives 99% (n = 1,600);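 also: fluorescently labeled Galpha-o bound to GDP with aluminium fluoride binding biotinylated RGS beads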
Biotin-avidin: biotin-avidin bead binding disruption counter-screen. streptavidin beads, fluorescein-biotin binding, flow cytometry. AID 1783. 1,700 tested, under 10 active. shares compounds with RGS16-Gao HTS. inhibition, % at 10 µM;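 active = inhibition above 50%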;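 also: median green fluorescence of gated singlet beads compared with DMSO control wells; 0% = DMSO wells and 100% = complete loss of bead fluorescence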
RGS8-Gao single: confirmation of regulators of human RGS8-Galphao interaction | shares compounds with RGS16-Gao HTS | bead-based flow cytometry RGS8-Galphao binding, fluorescence; actives lie on both sides | binding response (% of control), % at 10 µM | actives 3% (n = 1,700) | AID 1836; in the data active = binding response below about 72% or above about 130%; inactive = in between;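 also: Galphao activated as GDP AlF4 complex before binding bead RGS8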
RGS7-Gao confirm: confirmation of regulators of human RGS7-Galphao interaction; shares compounds with RGS16-Gao HTS; bead-based flow cytometry RGS7-Galphao binding; actives lie on both sides; response (percent of control binding), % at 10 µM; actives 7.8% (n = 1,700); AID 1837; in the data active = response below about 75% or above about 130%; inactive = in between;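 also: fluorescent Galphao activated with GDP and aluminum fluoride binding bead-coupled RGS7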
RGS16-Gao single: RGS16-Galphao interaction regulation, single point confirmation; shares compounds with RGS16-Gao HTS; bead-based flow cytometry, RGS16-Galphao binding; actives lie on both sides; response (% of control binding), % at 10 µM; actives 4% (n = 1,700); AID 1838; in the data active = response below about 74% or above about 130%; inactive = in between;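 also: Galphao activated as the GDP aluminium fluoride complex binding bead-coupled RGS16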
RGS4-Gao confirm: confirmation of regulators of human RGS4-Galphao interaction; RGS4-Galphao binding, multiplexed bead flow cytometry; actives lie on both sides; actives 4% (n = 1,700); AID 1840; binding response (% of control), % at 10 µM; shares compounds with RGS16-Gao HTS; in the data active = binding response below about 74% or above about 130%; inactive = in between
RGS19-Gao single: confirmation of regulators of human RGS19-Galphao interaction; shares compounds with RGS16-Gao HTS; bead-based flow cytometry RGS19-Galphao binding; actives lie on both sides; response (percent of control binding), % at 10 µM; actives 5% (n = 1,700); AID 1841; in the data active = response below about 50% or above about 160%; inactive = in between;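 also: 100% = no compound control and 0% = blank background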
An asterisk follows results filed as active; u = inconclusive; x = no result given; [ ] = another dose, or the depositor's remark. Sampled rows, rich in hits. Any-hit rate of the full collection: about 1.2%. Unless noted, no rule for the calls is given here.

SMILES	RGS16-Gao HTS	Avidin fluor	RGS8-Gao reg	RGS4-Gao reg	GSH bead fluor	RGS7-Gao	RGS4-Gao HTS	Biotin-avidin	RGS8-Gao single	RGS7-Gao confirm	RGS16-Gao single	RGS4-Gao confirm	RGS19-Gao single
Cc1csc(NC(=O)CSc2nnc(CCNC(=O)c3ccc(Cl)c(Cl)c3)n2C)n1	x	x	x	x	35	x	x	-0.9	100.2	100.4	99.6	101.5	94.9
CC(C)N(C)C(=O)C(=O)c1cccn1-c1cccc(Cl)c1C#N	103.1	23	102.1	101.3	13	98.5	x	x	x	x	x	x	x
C=Cn1nc(C)c2ccccc2c1=O	17.5*	0	15.6*	24.6*	31	14.0*	x	1.2	99.1	100.2	98.8	99.0	103.9
COc1ccc(Cl)cc1S(=O)(=O)N1CCN(C)CC1	106.9	8	100.4	101.4	22	103.3	x	x	x	x	x	x	x
CC(c1ccccc1C(O)(c1ccccc1)c1ccccc1)N(C)C (stereo unspecified)	-42.8	-3	13.7*	16.8*	9	7.0*	x	1.0	104.4	107.1	108.4	106.7	90.8
CC(=O)C1=C(O)C(=O)N(Cc2cccnc2)C1c1ccc(Cl)cc1 (stereo unspecified)	99.9	21	100.1	99.5	16	102.2	x	x	x	x	x	x	x
Cc1cccc(CSc2ncccc2C(=O)O)c1	285.3*[activator]	23	135.4	121.6	21	104.8	121.6*	1.8	95.7	93.4	91.3	92.8	69.5
CCCC(=O)OC(C(=O)Nc1cc(C(F)(F)F)ccc1Cl)c1ccccc1 (stereo unspecified)	241.4*[activator]	15	122.3	106.6	8	107.3	106.6*	-0.5	103.6	102.6	101.4	101.8	97.2
Cc1[nH]c2ccccc2c1/C=N/NC(=O)CNC(=O)c1cccs1	105.5	9	97.7	89.1	x	u	x	x	x	x	x	x	x
O=C(/C=C/c1ccccc1Cl)Nn1cnc2ccccc2c1=O	105.3	14	101.8	104.5	11	105.3	x	x	x	x	x	x	x
O=C(C1=C[C@@H](c2ccc(C(F)(F)F)cc2)C[C@@H](OCCCCO)O1)N1CCN(Cc2ccc3c(c2)OCO3)CC1	99.2	6	98.7	97.5	19	97.6	x	x	x	x	x	x	x
O=C(Nc1ccc2oc(=O)ccc2c1)c1ccc(-c2cccc(Cl)c2)o1	90.5	13	98.9	90.7	x	u	x	x	x	x	x	x	x
O=C(Nc1cccc(Cl)c1)NC1(C(=O)NCc2cccs2)CCCCC1	96.5	138*	92.0	114.5	25	232.3*[activator]	114.5*	-1.0	99.5	98.1	100.7	99.9	94.2
CCCCc1cc(=O)oc2cc(C)c(CN3CCCC3)c(O)c12	175.1*[activator]	15	129.2	139.1	29	160.1*[activator]	139.1*	0.9	93.0	89.5	91.8	91.6	60.6
Cc1ccc(-c2nn3c(C)nnc3c3ccccc23)cc1S(=O)(=O)NCCO	110.8	73*	104.7	115.5	24	172.4*[activator]	115.5*	1.0	98.4	96.1	97.9	102.0	87.5
CC1CCN(c2ccccc2N)CC1	166.8	5	130.9	163.2*[activator]	33	152.8*[activator]	x	1.2	91.0	83.2	85.0	87.5	48.4*
COc1ccc(CSc2ncnc3sccc23)cc1F	105.0	7	102.4	100.2	16	104.4	x	x	x	x	x	x	x
O=C(CCCNS(=O)(=O)c1ccc(Cl)c(Cl)c1)NCCc1ccccn1	144.9	12	142.7*[activator]	144.6	13	156.9*[activator]	144.6*	-0.1	98.0	101.0	100.3	97.1	97.7
N#C/C(=C(/O)CSc1nnc(Cc2cccs2)n1C1CCCCC1)c1nc2ccccc2[nH]1	-52.6	1	50.6*	32.8*	228*	45.9*	x	-0.1	113.0	109.5	111.3	108.9	92.7
C=CCOc1ccc(/C=N/N2C(=O)C(CC(=O)Nc3ccc(F)cc3F)SC2=NC)cc1 (stereo unspecified)	109.8	19	100.3	105.0	17	106.4	x	x	x	x	x	x	x
COc1ccc(Br)cc1/C=N/Nc1cccc(C(=O)O)c1	98.5	78*	99.4	111.6	12	171.9*[activator]	111.6*	0.9	96.3	63.5*	80.9	79.1	67.4
O=C(C1=C[C@@H](c2ccc(Br)cc2)C[C@@H](OCc2ccc(CO)cc2)O1)N1CCN(Cc2ccc3c(c2)OCO3)CC1	108.8	5	100.8	101.6	20	99.8	x	x	x	x	x	x	x
COc1cccc(OC(=O)c2cc3ccccc3oc2=O)c1	95.2	10	91.1	91.9	11	92.2	x	x	x	x	x	x	x
Cc1cc(NC(=O)c2cc(-c3cccs3)nc3ccccc23)no1	107.0	233*	97.3	95.2	18	255.8*[activator]	95.2*	4.9	99.7	94.0	102.1	99.7	75.5
CCOC(=O)c1c(NC(=O)c2ccccc2Br)sc2c1CCc1ccccc1-2	71.1	12	87.4	92.1	7	125.7	x	x	x	x	x	x	x
CC(=O)c1ccc(-n2c(SCC(=O)c3c[nH]c4ccccc34)nc3ccccc3c2=O)cc1	444.0	2389*	113.0	179.3*[activator]	12	184.2*[activator]	x	2.4	108.3	110.1	105.6	105.8	97.3
O=C(NCc1ccc2c(c1)OCO2)c1ccc(COc2cccc(Cl)c2)o1	102.1	11	100.8	100.4	46	100.7	x	x	x	x	x	x	x
CCN(CC)CCN1C(=O)C(=O)/C(=C(/O)c2c(C)[nH]c(C(=O)OC)c2C)C1c1ccccc1OC (stereo unspecified)	265.8	23	145.2*[activator]	176.1*[activator]	6	158.8*[activator]	x	-0.1	99.7	108.0	103.1	105.1	100.6
COc1ccc(/C=C(/CC(=O)Nc2ccccc2)c2nc3ccccc3s2)cc1	17.6*	4	69.9	75.6	9	74.2	75.6*	-0.1	99.3	84.3	94.0	89.3	108.7

Bioassay records from PubChem.
